According to PubChem BioAssay (EPA / NIEHS):
“And” between values parts separate entries of the source, which are not always exact repeats. Equal values may be shown once. Inconclusive results are not listed. A structure can be active in one record and inactive in another. The source made the active and inactive calls. Rule for the calls, unless noted: active = hit-call score of the fitted dose curve at least 0.9, where 1 is the maximum; inconclusive = response in the unintended direction; inactive = score below 0.9.

Assays:
[1] = test system: zebrafish Estrogen Receptor (ER2a), gene 317734; experiment: ATG_zfER2a_XSP2: Attagene TRANS-FACTORIAL Multi-Species (XSP2) HepG2 Assay for zebrafish Estrogen Receptor (ER2a) (AID 2283818);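 note: hits raise reporter mRNA so AC50 reflects activation of zebrafish ER2a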
Outline: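 Multiplexed trans-reporter readout: RT-PCR then capillary electrophoresis of reporter transcripts after 24 h compound treatment. Human HepG2 carries transfected zebrafish ER2a-Gal4 chimera; 3 nM 6-alpha-fluorotestosterone plus 1.5 nM norgestrel present. Induction scored against DMSO.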

[2] = test system: frog Estrogen Receptor (ER), gene 398734; experiment: ATG_frER1_XSP2: Attagene TRANS-FACTORIAL Multi-Species (XSP2) HepG2 Assay for frog Estrogen Receptor (ER) (AID 2283821);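 note: hits raise reporter mRNA above DMSO baseline so potency means agonist or activator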
Outline: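 HepG2 cells transiently transfected with multiplexed GAL4-UAS reporter units expressing chimeric NR-Gal4 proteins (TRANS format) were dosed for 24 h. Reporter mRNA was quantified by RT-PCR, FAM primer extension, HpaI digestion and capillary electrophoresis; gain of signal relative to DMSO.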

[3] = test system: zebrafish Estrogen Receptor (ER2b), gene 317733; experiment: ATG_zfER2b_XSP2: Attagene TRANS-FACTORIAL Multi-Species (XSP2) HepG2 Assay for zebrafish Estrogen Receptor (ER2b) (AID 2283823);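 note: fitted upward as reporter gain over DMSO so potency reflects activation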
Outline: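 Read-out: fluorescent reporter mRNA, measured by RT-PCR then capillary electrophoresis after HpaI digestion. HepG2 cells carried transiently transfected multi-reporter TRANS constructs (NR-Gal4 chimeras); 24 h chemical exposure; activity scored upward versus DMSO control.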

[4] = biological target: Estrogen receptor (Homo sapiens) (UniProt P03372); experiment: ATG_hERa_XSP2: Attagene TRANS-FACTORIAL Multi-Species (XSP2) HepG2 Assay for human Estrogen Receptor (ERa) (AID 2283827)
Chain of Estrogen receptor (Homo sapiens) (P03372 whole entry, looked up, the tested form may be a part): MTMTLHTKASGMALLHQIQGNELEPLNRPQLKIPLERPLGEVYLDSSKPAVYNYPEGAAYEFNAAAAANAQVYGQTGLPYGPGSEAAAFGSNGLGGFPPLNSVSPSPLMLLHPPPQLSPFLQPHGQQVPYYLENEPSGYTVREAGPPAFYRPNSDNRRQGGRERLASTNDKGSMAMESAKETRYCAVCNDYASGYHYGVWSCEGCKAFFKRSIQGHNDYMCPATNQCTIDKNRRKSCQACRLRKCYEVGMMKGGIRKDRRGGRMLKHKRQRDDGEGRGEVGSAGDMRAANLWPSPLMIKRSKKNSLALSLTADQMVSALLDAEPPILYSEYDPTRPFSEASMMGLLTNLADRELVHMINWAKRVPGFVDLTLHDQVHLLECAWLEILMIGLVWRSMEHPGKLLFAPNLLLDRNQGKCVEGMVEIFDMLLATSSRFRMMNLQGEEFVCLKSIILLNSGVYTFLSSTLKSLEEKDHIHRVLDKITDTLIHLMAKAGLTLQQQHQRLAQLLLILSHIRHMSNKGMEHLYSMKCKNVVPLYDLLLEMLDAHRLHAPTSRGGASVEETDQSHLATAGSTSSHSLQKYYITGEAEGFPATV
Outline: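 Trans-activation of exogenous human ERa-Gal4 chimera read in HepG2 as reporter transcript after 24 h exposure; medium included 3 nM 6-alpha-fluorotestosterone and 1.5 nM norgestrel. Quantified by RT-PCR with capillary electrophoresis, positive-direction fitting against DMSO.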

[5] = test system: frog Estrogen Receptor (ER2), gene 100174814; experiment: ATG_frER2_XSP2: Attagene TRANS-FACTORIAL Multi-Species (XSP2) HepG2 Assay for frog Estrogen Receptor (ER2) (AID 2283828)
Outline: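 Read-out: reporter transcript levels by RT-PCR with 6-FAM primer extension, HpaI digestion and capillary electrophoresis, scored as induction over DMSO control. Transfected HepG2 carrying Xenopus ER2–GAL4 chimera; compounds incubated 24 h.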

[6] = biological target: Peroxisome proliferator-activated receptor gamma (Homo sapiens) (UniProt P37231); experiment: ATG_hPPARg_XSP2: Attagene TRANS-FACTORIAL Multi-Species (XSP2) HepG2 Assay for human Peroxisome Proliferator-activated Receptor gamma (PPARg) (AID 2283829);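 note: actives raise reporter mRNA above DMSO so AC50 reflects PPARg activation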
Chain of Peroxisome proliferator-activated receptor gamma (Homo sapiens) (P37231 whole entry, looked up, the tested form may be a part): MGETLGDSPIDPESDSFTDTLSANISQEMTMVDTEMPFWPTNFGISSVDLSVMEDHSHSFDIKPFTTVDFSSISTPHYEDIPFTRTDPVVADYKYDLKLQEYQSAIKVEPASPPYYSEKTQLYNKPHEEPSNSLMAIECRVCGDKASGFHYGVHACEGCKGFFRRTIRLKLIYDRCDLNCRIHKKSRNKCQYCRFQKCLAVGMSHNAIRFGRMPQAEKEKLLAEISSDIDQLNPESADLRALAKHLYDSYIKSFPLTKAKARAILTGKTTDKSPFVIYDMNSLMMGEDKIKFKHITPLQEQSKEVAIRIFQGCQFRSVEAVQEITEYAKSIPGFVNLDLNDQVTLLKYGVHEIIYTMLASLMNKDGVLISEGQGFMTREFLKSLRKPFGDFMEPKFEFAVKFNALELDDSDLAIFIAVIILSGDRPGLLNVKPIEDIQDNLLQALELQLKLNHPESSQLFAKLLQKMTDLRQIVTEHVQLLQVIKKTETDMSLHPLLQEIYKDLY
Outline: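 HepG2 cells transiently transfected with multiplexed GAL4-UAS reporter units for chimeric NR-Gal4 receptors, dosed 24 h. Reporter mRNA quantified by RT-PCR, 6-FAM labeling, HpaI digestion and capillary electrophoresis; gain-of-signal fitted against DMSO baseline.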

[7] = biological target: mouse Peroxisome Proliferator-activated Receptor gamma (PPARg), Pparg (gene 19016) (UniProt P37238); experiment: ATG_mPPARg_XSP2: Attagene TRANS-FACTORIAL Multi-Species (XSP2) HepG2 Assay for mouse Peroxisome Proliferator-activated Receptor gamma (PPARg) (AID 2283830);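 note: hits are gains in reporter mRNA above DMSO so AC50 marks activation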
Chain of mouse Peroxisome Proliferator-activated Receptor gamma (PPARg), Pparg (gene 19016) (P37238 whole entry, looked up, the tested form may be a part): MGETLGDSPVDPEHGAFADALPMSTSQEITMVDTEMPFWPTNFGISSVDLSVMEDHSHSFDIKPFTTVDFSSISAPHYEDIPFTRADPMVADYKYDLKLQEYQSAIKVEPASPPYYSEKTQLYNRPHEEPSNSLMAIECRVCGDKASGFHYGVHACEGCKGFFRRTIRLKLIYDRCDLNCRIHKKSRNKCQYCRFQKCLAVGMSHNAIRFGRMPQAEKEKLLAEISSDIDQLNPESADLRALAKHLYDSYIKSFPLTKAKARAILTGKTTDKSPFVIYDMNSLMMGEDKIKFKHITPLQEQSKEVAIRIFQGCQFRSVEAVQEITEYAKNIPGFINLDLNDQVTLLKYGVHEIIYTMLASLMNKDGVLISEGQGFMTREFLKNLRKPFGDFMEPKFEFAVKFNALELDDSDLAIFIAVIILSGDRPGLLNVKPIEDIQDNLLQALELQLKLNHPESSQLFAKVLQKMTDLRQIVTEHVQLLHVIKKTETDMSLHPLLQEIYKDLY
Outline: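 Multiplexed TRANS reporter readout: after 24 h chemical exposure of transfected HepG2 cells (with 3 nM 6-alpha-fluorotestosterone, 1.5 nM norgestrel present), RNA reverse-transcribed, amplified, 6-FAM-labelled and resolved by capillary electrophoresis; mouse PPARg-Gal4 induction scored against DMSO.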

[8] = biological target: Nuclear receptor subfamily 1 group I member 2 (Mus musculus) (UniProt O54915); experiment: ATG_mPXR_XSP2: Attagene TRANS-FACTORIAL Multi-Species (XSP1) HepG2 Assay for mouse Pregnane X Receptor (PXR) (AID 2283831)
Chain of Nuclear receptor subfamily 1 group I member 2 (Mus musculus) (O54915 whole entry, looked up, the tested form may be a part): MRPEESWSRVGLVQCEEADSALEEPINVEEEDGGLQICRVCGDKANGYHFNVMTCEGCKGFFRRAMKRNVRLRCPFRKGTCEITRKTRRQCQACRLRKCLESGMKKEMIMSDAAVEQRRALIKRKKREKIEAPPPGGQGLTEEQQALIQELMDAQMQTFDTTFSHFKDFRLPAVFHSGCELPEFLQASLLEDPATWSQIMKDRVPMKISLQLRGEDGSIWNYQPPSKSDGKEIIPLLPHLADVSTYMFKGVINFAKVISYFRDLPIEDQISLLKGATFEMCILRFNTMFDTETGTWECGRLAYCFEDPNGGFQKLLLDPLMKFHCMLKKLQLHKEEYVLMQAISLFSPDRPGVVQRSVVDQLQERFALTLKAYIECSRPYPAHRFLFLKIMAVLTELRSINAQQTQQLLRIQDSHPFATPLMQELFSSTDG
Outline: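 HepG2 cells transiently transfected with GAL4-UAS reporter units expressing chimeric NR-GAL4 proteins; reporter mRNA measured 24 h after dosing by RT-PCR with 6-FAM labelling and capillary electrophoresis, gain of signal relative to DMSO.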

[9] = test system: zebrafish Peroxisome Proliferator-activated Receptor gamma (PPARg), gene 557037; experiment: ATG_zfPPARg_XSP2: Attagene TRANS-FACTORIAL Multi-Species (XSP2) HepG2 Assay for zebrafish Peroxisome Proliferator-activated Receptor gamma (PPARg) (AID 2283833);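 note: actives increase reporter signal over DMSO so AC50 reflects activation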
Outline: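 HepG2 cells transiently transfected with GAL4-UAS reporter units expressing a zebrafish PPARg–GAL4 chimera; compound exposure 24 h. Reporter mRNA quantified by RT-PCR with fluorescent labelling and capillary electrophoresis; gain of signal fitted relative to DMSO baseline.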

[10] = test system: turtle Thyroid Hormone Receptor, alpha (TRa), gene 101949057; experiment: ATG_trTRa_XSP2: Attagene TRANS-FACTORIAL Multi-Species (XSP1) HepG2 Assay for turtle Thyroid Hormone Receptor, alpha (TRa) (AID 2283834);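 note: hits raise reporter mRNA over the DMSO baseline so AC50 marks activators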
Outline: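 HepG2 cells transiently transfected with multiplexed GAL4-UAS reporter units expressing chimeric NR-Gal4 proteins were dosed for 24 hours. Reporter mRNA was quantified by RT-PCR with 6-FAM labelling and capillary electrophoresis, gain of signal scored against DMSO.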

[11] = ATG_M_61_XSP2: Attagene TRANS-FACTORIAL Multi-Species (XSP2) HepG2 Assay for M61 Transcription Factor (Internal Marker) (AID 2283835; active = hit-call score of the fitted dose curve at least 0.9, where 1 is the maximum; inactive = score below 0.9;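 note: active means a rise in signal above the DMSO baseline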)
Outline: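 Internal background marker, read as RT-PCR/capillary-electrophoresis reporter mRNA 24 h post-dose in transiently transfected HepG2 cells. Androgen receptor stimulated with 3 nM 6-alpha-fluorotestosterone plus 1.5 nM norgestrel; gain of signal versus DMSO analysed.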

[12] = biological target: zebrafish Thyroid Hormone Receptor beta (TRb), thrb (gene 30607) (UniProt Q9PVE4); experiment: ATG_zfTRb_XSP2: Attagene TRANS-FACTORIAL Multi-Species (XSP1) HepG2 Assay for zebrafish Thyroid Hormone Receptor beta (TRb) (AID 2283836)
Chain of zebrafish Thyroid Hormone Receptor beta (TRb), thrb (gene 30607) (Q9PVE4 whole entry, looked up): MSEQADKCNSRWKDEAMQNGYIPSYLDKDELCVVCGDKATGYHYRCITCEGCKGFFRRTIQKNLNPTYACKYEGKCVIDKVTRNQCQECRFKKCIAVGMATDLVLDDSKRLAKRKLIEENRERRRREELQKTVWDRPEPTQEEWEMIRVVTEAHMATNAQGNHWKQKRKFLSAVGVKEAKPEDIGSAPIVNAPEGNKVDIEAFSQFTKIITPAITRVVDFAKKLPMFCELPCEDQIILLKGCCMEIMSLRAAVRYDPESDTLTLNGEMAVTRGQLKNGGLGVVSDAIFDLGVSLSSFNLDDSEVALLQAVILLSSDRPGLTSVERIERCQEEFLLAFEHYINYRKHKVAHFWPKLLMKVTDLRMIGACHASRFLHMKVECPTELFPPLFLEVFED
Outline: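 Reporter transcripts were measured by RT-PCR with fluorescent primer extension and capillary electrophoresis, 24 h after chemical dosing of transiently transfected HepG2 cells. Activity was scored as upward signal versus DMSO baseline.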

[13] = ATG_XTT_Cytotoxicity_XSP2: Cytotoxicity Assessment in the Attagene TRANS-FACTORIAL Multi-Species (XSP2) HepG2 Assay (AID 2283837)
Outline: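 XTT-based cell number read-out in human HepG2 liver cells carrying transfected reporter units, measured 24 h after chemical dosing. Activity is signal loss versus DMSO baseline.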

[14] = biological target: frog Thyroid hormone Receptor alpha (TRa), thra-a (gene 397942) (UniProt P15204); experiment: ATG_frTRa_XSP2: Attagene TRANS-FACTORIAL Multi-Species (XSP2) HepG2 Assay for frog Thyroid hormone Receptor alpha (TRa) (AID 2283839)
Chain of frog Thyroid hormone Receptor alpha (TRa), thra-a (gene 397942) (P15204 whole entry, looked up, the tested form may be a part): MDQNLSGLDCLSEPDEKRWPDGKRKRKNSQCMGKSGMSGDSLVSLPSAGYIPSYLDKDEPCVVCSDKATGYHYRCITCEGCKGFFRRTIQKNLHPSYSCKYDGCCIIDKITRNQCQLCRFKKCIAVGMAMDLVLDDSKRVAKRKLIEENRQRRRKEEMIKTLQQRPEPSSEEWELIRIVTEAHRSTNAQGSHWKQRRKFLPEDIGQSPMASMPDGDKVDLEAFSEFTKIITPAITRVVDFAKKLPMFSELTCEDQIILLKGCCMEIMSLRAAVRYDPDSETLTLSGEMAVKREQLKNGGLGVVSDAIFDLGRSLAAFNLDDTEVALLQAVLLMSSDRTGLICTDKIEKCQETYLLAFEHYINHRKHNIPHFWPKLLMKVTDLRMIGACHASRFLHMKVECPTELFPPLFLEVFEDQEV
Outline: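 HepG2 cells transiently transfected with multiplexed GAL4-UAS reporter units expressing chimeric frog TRα-Gal4; reporter mRNA read 24 h after dosing by RT-PCR, FAM-labelled primer extension, HpaI digest and capillary electrophoresis. Gain of signal fitted versus DMSO.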

[15] = test system: chicken Androgen Receptor (AR), gene 422165; experiment: ATG_chAR_XSP2: Attagene TRANS-FACTORIAL Multi-Species (XSP2) HepG2 Assay for chicken Androgen Receptor (AR) (AID 2283819);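 note: hits raise reporter mRNA above DMSO so potency is for activation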
Outline: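 Readout is reporter mRNA induction via RT-PCR/capillary electrophoresis after 24 h chemical exposure, positive direction relative to DMSO. Transiently transfected HepG2 express chimeric chicken AR–GAL4; AR stimulated by 3 nM 6-alpha-fluorotestosterone and 1.5 nM norgestrel.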

[16] = test system: zebrafish Androgen Receptor (AR), gene 100005148; experiment: ATG_zfAR_XSP2: Attagene TRANS-FACTORIAL Multi-Species (XSP2) HepG2 Assay for zebrafish Androgen Receptor (AR) (AID 2283825);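 note: hits raise reporter mRNA above DMSO so AC50 reflects agonist-type gain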
Outline: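 After 24 h compound exposure in medium with 3 nM 6-alpha-fluorotestosterone plus 1.5 nM norgestrel, HepG2 cells carrying zebrafish AR–GAL4 reporter constructs were assessed for reporter mRNA gain by RT-PCR and capillary electrophoresis.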

[17] = biological target: zebrafish Thyroid Hormone Receptor alpha (TRa), thraa (gene 30670) (UniProt Q98867); experiment: ATG_zfTRa_XSP2: Attagene TRANS-FACTORIAL Multi-Species (XSP1) HepG2 Assay for zebrafish Thyroid Hormone Receptor alpha (TRa) (AID 2283832);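 note: actives raise zebrafish TRa-Gal4 reporter transcript above DMSO baseline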
Chain of zebrafish Thyroid Hormone Receptor alpha (TRa), thraa (gene 30670) (Q98867 whole entry, looked up, the tested form may be a part): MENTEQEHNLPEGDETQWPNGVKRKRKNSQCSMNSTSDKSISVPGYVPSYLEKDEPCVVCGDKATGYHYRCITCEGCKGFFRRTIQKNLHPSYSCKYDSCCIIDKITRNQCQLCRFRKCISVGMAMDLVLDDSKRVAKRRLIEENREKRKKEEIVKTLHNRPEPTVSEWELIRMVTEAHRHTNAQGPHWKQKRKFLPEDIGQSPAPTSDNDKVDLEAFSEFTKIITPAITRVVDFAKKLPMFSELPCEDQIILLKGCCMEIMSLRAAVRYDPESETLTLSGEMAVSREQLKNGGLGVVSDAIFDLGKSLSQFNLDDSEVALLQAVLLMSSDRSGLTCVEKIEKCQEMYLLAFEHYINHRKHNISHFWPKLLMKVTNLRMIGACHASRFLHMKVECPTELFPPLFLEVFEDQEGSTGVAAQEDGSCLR
Outline: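 Readout is reporter mRNA induction, quantified by RT-PCR and capillary electrophoresis with fluorescent labelling, after 24 h compound exposure of transiently transfected HepG2 cells carrying NR-Gal4 chimera reporters. Activity fitted upward relative to DMSO.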

[18] = biological target: human Thyroid hormone Receptor alpha (TRa), THRA (gene 7067) (UniProt P10827); experiment: ATG_hTRa_XSP2: Attagene TRANS-FACTORIAL Multi-Species (XSP2) HepG2 Assay for human Thyroid hormone Receptor alpha (TRa) (AID 2283838)
Chain of human Thyroid hormone Receptor alpha (TRa), THRA (gene 7067) (P10827 whole entry, looked up, the tested form may be a part): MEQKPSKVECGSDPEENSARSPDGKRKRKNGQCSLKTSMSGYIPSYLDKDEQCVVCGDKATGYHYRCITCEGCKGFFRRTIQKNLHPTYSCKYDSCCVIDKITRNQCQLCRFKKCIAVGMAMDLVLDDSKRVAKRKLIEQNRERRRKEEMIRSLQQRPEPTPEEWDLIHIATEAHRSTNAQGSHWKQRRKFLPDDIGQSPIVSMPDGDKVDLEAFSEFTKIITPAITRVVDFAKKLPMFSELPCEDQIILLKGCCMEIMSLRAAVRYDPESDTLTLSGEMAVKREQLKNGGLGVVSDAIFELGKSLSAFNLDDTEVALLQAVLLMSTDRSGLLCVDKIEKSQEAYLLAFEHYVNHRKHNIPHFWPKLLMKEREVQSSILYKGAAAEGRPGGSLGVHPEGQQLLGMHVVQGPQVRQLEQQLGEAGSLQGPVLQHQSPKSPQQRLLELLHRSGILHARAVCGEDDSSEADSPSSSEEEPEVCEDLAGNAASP
Outline: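 Gain-of-signal in reporter mRNA, relative to DMSO, after 24 h dosing of transfected HepG2; quantitation by RT-PCR fragment analysis on capillary electrophoresis.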

[19] = biological target: human Thyroid hormone Receptor beta (TRb), THRB (gene 7068) (UniProt P10828); experiment: ATG_hTRb_XSP2: Attagene TRANS-FACTORIAL Multi-Species (XSP2) HepG2 Assay for human Thyroid hormone Receptor beta (TRb) (AID 2283840);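 note: actives raise reporter mRNA so potency reflects agonist-like gain of signal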
Chain of human Thyroid hormone Receptor beta (TRb), THRB (gene 7068) (P10828 whole entry, looked up, the tested form may be a part): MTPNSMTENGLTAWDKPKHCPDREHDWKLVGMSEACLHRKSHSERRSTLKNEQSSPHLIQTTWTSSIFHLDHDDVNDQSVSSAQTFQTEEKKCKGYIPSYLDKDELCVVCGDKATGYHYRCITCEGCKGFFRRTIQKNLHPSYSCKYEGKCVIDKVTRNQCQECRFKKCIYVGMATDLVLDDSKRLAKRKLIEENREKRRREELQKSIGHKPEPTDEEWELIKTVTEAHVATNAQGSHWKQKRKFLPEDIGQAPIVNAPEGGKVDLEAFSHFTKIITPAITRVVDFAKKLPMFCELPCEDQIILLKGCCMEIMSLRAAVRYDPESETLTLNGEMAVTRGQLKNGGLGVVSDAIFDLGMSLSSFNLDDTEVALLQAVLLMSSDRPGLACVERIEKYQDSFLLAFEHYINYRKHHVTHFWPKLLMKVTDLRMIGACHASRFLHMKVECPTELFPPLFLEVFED
Outline: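 HepG2 cells were transiently transfected with GAL4-UAS multiplexed reporter units expressing chimeric NR-Gal4 proteins, dosed 24 h; reporter mRNA was quantified by RT-PCR, fluorescent labeling, HpaI digestion and capillary electrophoresis, fitted for gain of signal versus DMSO.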

[20] = test system: frog Androgen Receptor (AR), gene 399456; experiment: ATG_frAR_XSP2: Attagene TRANS-FACTORIAL Multi-Species (XSP2) HepG2 Assay for frog Androgen Receptor (AR) (AID 2283824);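 note: reporter mRNA from GAL4-UAS units driven by Xenopus AR-Gal4 chimera; actives raise reporter signal above DMSO so AC50 reflects agonist-like induction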
Outline: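 Reporter transcript induction, read by RT-PCR with fluorescent capillary electrophoresis, in human liver HepG2 cells carrying an exogenous Xenopus AR-Gal4 fusion and GAL4-driven reporters; chemical exposure 24 hours, activity scored upward against DMSO controls.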

Measured: AC50

CC(=O)C(C)=CC1C(C)=CCCC1(C)C (centres undefined)
inactive: [6] | [9] | [10] | [11] | [12] | [13] | [14]
active: [1] 15 µM and 19.8 µM | [2] 27.3 µM and 27.2 µM | [3] 32 µM and 29.8 µM | [4] 19.8 µM and 21.3 µM | [5] 27.7 µM and 14.7 µM | [6] 64.4 µM | [7] 146 µM and 25.2 µM | [8] 8.16 µM and 12.9 µM

C=CCOC(=O)c1ccccc1C(=O)OCC=C
inactive: [1] | [15] | [2] | [16] | [5] | [6] | [7] | [8] | [17] | [9] | [10] | [11] | [12] | [13] | [18] | [14] | [19]
active: [3] 139 µM and 78.9 µM | [4] 53.5 µM and 100 µM | [5] 51.2 µM | [6] 43.7 µM | [7] 44.1 µM | [8] 27.5 µM

CC(C)(C)c1cc(O)c(C(C)(C)C)cc1O
inactive: [1] | [15] | [2] | [4] | [5] | [17] | [9] | [11] | [12] | [14]
active: [3] 49.3 µM | [6] 42.7 µM | [7] 57.5 µM

CCCc1cc(=O)[nH]c(=S)[nH]1
inactive: [2] | [3] | [20] | [16] | [4] | [6] | [7] | [8] | [9] | [10] | [12] | [18] | [14]
